Hit rate of the full screen: of about 52,000 compounds, about 1,700 (3.3%) were called active. Rule as the data show it: active = survival mostly below about 52% (no sharp cut-off); inactive = mostly above about 56%. Many of the other results were omitted from the sample, so actives are more common in it than they were.
What follows are molecules tested on Wild type (assay: S. aureus survival, RN4220 and DeltatarO strains – OD600, teichoic acid synthesis inhibitors, primary screen (AID 463173)). Details: S. aureus RN4220 wild type/DeltatarO growth, OD600, 18 h, hits give low values, screened at 18.75 µg/mL (by protocol).
`CCN(CC)C(=O)Cn1cc(/C=C(\C#N)C(N)=O)c2ccccc21` was tested, and the survival was 124% (inactive). `Cc1ccc(C)c(Nc2cc(C(=O)NCCCN(C)C3CCCCC3)c3ccccc3n2)c1` was tested, and the survival was 99% (inactive). For `Cc1ccc(S(=O)(=O)c2nc(-c3ccc(F)cc3)oc2N2CCN(c3ccccc3)CC2)cc1`, the survival was 115% (inactive). In the case of `Cc1ccc(Sc2ccc(N3CCCC(C(=O)Nc4ccc(Cl)cc4)C3)nn2)cc1` (configuration not stated), the survival is reported as 71% (inactive). For `COc1ccc(Cl)cc1NC(=O)C1CCN(c2nnc(C)c3c(C)n(-c4ccccc4)nc23)CC1`, the survival was 66% (inactive). With `Cc1ccc(-n2c(SCC(=O)NCc3ccccc3)nc3n[nH]c(C)c3c2=N)cc1Cl` the survival was -6% (active). For `CCc1cccc(NS(=O)(=O)c2ccc3c(c2)CC(C)N3C(=O)C2CC2)c1` (configuration not stated), the survival was 80% (inactive). In the case of `Cc1ccccc1CN1C(=O)C(O)(c2c[nH]c3ccccc23)c2cc(Cl)ccc21` (configuration not stated), the survival is reported as -11% (active). For `Cc1cccc(C(=O)NCC(c2ccc3c(c2)OCO3)N2CCN(c3ccccc3F)CC2)c1` (configuration not stated), the survival was 70% (inactive). With `COCCc1nn2c(=O)cc(COC(=O)COc3ccccc3C)nc2s1` the survival was 80% (inactive). `CCCOc1ccc(C2C(=O)N(C3CCCCCC3)CC(=O)N2Cc2ccccc2OC)cc1OC` (configuration not stated) was tested, and the survival was 87% (inactive). `Cc1cc(C)cc(NC(=O)CSc2nncn3c2cc2occc23)c1` was tested, and the survival was 66% (inactive). For `Cc1ccc(S(=O)(=O)c2cn(C)c3cc(N4CCCCC4)c(F)cc3c2=O)cc1`, the survival was 74% (inactive). In the case of `COc1ccc(-c2noc(CN3CCN(c4ccccc4OC)CC3)n2)cc1OC`, the survival is reported as 83% (inactive). `CCOC(=O)c1sc2cccc(F)c2c1S(=O)(=O)NCc1ccccc1Cl` was tested, and the survival was 130% (inactive). In the case of `CCOc1ccc(-n2c(SCC(=O)N3CCCC3)nc3c([nH]c4ccccc43)c2=O)cc1`, the survival is reported as 73% (inactive). In the case of `O=C(CSc1nnc(-c2ccc(Cl)cc2)c(-c2ccc(Cl)cc2)n1)NC1CCCC1`, the survival is reported as 65% (inactive). With `Cc1ccc(CCNC(=O)c2ccc3c(c2)c(C)c(C)n3Cc2ccccc2)cc1` the survival was 125% (inactive). For `CCOc1ccc(Nc2cc(C(=O)NCc3ccccc3Cl)c3ccccc3n2)cc1`, the survival was 92% (inactive). For `CCOc1c(CC2C(=O)Nc3ccc(Br)cc32)cccc1OC` (configuration not stated), the survival was 99% (inactive). For `CCC(Cc1ccccc1)NC(=O)c1csc2c1CCCCC2` (configuration not stated), the survival was 120% (inactive). For `COc1ccc(NC(=O)C(Cc2ccccc2)n2cccc2)cc1OC` (configuration not stated), the survival was 82% (inactive). In the case of `Cc1cccc(NC(=O)c2ccccc2)n1`, the survival is reported as 107% (inactive). For `CCS(=O)(=O)N1CCC(NC(=O)c2ccccc2Cl)CC1`, the survival was 127% (inactive). With `CCN(CC)C(=O)c1ccc2c(c1)N(Cc1c(F)cccc1Cl)C(=O)c1ccccc1S2` the survival was 16% (active). With `CCNC(=O)c1sc2ccccc2c1Cl` the survival was 124% (inactive). For `CCOC(=O)c1noc2nc(C)n(CC(=O)Nc3ccccc3F)c(=O)c12`, the survival was 124% (inactive). With `Cc1cc(S(=O)(=O)Nc2ccc3oc4c(c3c2)CCCC4)ccc1Cl` the survival was 46% (inactive). In the case of `CCOC(=O)c1scc(-c2ccc(C)cc2)c1S(=O)(=O)Nc1ccc(OC)c(Cl)c1`, the survival is reported as 90% (inactive). In the case of `CCc1ccc(S(=O)(=O)c2nnn3c2nc(N(CC)Cc2ccccc2)c2cc(Cl)ccc23)cc1`, the survival is reported as 92% (inactive). In the case of `Cc1nn(-c2ccccc2)c2sc(C(=O)Nc3cccc(O)c3)cc12`, the survival is reported as 43% (inactive). With `CCN(C(=O)c1ccc2c(c1)N(Cc1cccc(Cl)c1)C(=O)c1ccccc1S2=O)c1ccccc1` (configuration not stated) the survival was 0% (active). In the case of `CCN(CC)C(=O)c1sc2c(c1C)c(=O)n(-c1ccc(Cl)c(Cl)c1)c(=O)n2Cc1cc(=O)n2c(C)cccc2n1`, the survival is reported as 0% (active). In the case of `CC(C)(C)OC(=O)N1CCC(c2c(C(=O)NCc3ccc(F)cc3)cnn2-c2ccc(F)cc2)CC1`, the survival is reported as -6% (active). `O=C(c1noc2c1CCCCC2)N1CCN(c2cccc(Cl)c2)CC1` was tested, and the survival was 73% (inactive). `CCc1ccc(NC(=O)Cn2c(=O)ccc3cc(S(=O)(=O)N4CCCC4)ccc32)cc1` was tested, and the survival was 148% (inactive). `O=S(=O)(c1ccccc1)c1nc(-c2ccc(F)cc2)oc1N1CCOCC1` was tested, and the survival was 73% (inactive). `CCOc1ccc(N2C(=O)c3n[nH]c(-c4cccs4)c3C2c2cccc(F)c2)cc1` (configuration not stated) was tested, and the survival was 60% (inactive). In the case of `COc1ccccc1C(=O)Nc1ccc(C(=O)OCc2cc(=O)n3ccsc3n2)cc1`, the survival is reported as 72% (inactive). In the case of `CCOC(=O)CSc1nc2cc3c(cc2c(=O)n1CCCCCC(=O)NCc1ccc(OC)cc1)OCO3`, the survival is reported as 71% (inactive). For `CCOc1ccc(N(C)S(=O)(=O)c2ccc3c(c2)CCCN3C(C)=O)cc1`, the survival was 75% (inactive). In the case of `CCOC(=O)c1cc2oc(C)cc2n1CCCN1C(=O)c2ccccc2C1=O`, the survival is reported as -1% (active). In the case of `CCN(CC)C(=O)C1=C(C)Nc2nc3ccccc3n2C1c1ccc(Br)cc1` (configuration not stated), the survival is reported as 80% (inactive). `Cc1ccc(NS(=O)(=O)c2ccc3nc(-c4ccccc4)[nH]c3c2)c(Br)c1` was tested, and the survival was 63% (inactive). With `COc1ccc2c(Sc3ccccc3)c(C(=O)NCCCN3CCCCC3)[nH]c2c1` the survival was 73% (inactive). In the case of `Cc1cccc(NC(=O)c2c(C)oc3ncn(CC(C)C)c(=O)c23)n1`, the survival is reported as 71% (inactive). In the case of `Cc1ccc(Cl)cc1N1CCN(C(=O)CCCn2c(=O)[nH]c3ccc(Br)cc3c2=O)CC1`, the survival is reported as 21% (inactive). For `Cn1c(SCCC(=O)O)nnc1-c1ccncc1`, the survival was 105% (inactive). `CC(=O)N1CCc2c(sc(NC(=O)CSc3ccccc3)c2-c2nc3ccccc3s2)C1` was tested, and the survival was 120% (inactive). With `Cc1cc(C)c2c(-n3cccc3)c(C(=O)NCCc3ccc(Cl)cc3)sc2n1` the survival was 118% (inactive). In the case of `Cn1c(=O)oc2cc(S(=O)(=O)N3CCCC(C(=O)NCCc4ccc(Cl)cc4)C3)ccc21` (configuration not stated), the survival is reported as 90% (inactive). For `O=[N+]([O-])c1ccc(O)c(-c2ccnc3cc(-c4ccccc4)nn23)c1`, the survival was 29% (inactive). `COc1ccc(C2C(C(N)=O)=C(C)Nc3nc(CCCO)nn32)c(OC)c1` (configuration not stated) was tested, and the survival was 62% (inactive). `Cc1ccc(CCNC(=O)c2c(C)oc3nc(C)nc(N4CCOCC4)c23)cc1` was tested, and the survival was 124% (inactive). For `O=C(O)CN1C(=O)/C(=C\c2ccccc2)SC1=S`, the survival was 102% (inactive). `CC(NC(=O)C(=O)Nc1c2c(nn1-c1ccccc1)CSC2)c1ccccc1` (configuration not stated) was tested, and the survival was 55% (inactive). `Cc1nc2nc(SCC(=O)NCCc3ccc(Cl)cc3)nn2c(C)c1Cc1c(F)cccc1Cl` was tested, and the survival was -2% (active). With `Cc1ccc(C)c(Cn2c(=O)cc(C)c3c(C)nn(C)c32)c1` the survival was 63% (inactive). For `Cc1ccc(Nc2nc3nonc3n3cnnc23)cc1Cl`, the survival was 88% (inactive). In the case of `COc1ccc2c(CNCc3cccs3)c(C(=O)O)n(Cc3ccccc3)c2c1`, the survival is reported as 84% (inactive). For `CCN(C(=O)CSc1nc2ccccc2nc1Cc1cccc(OC)c1)c1cccc(C)c1`, the survival was -2% (active). In the case of `O=C(CSc1nc2ccccc2n1Cc1ccccc1F)NCc1ccccc1`, the survival is reported as 99% (inactive). `O=C(Nc1ccc(N2CCN(c3ccc(F)cc3)CC2)c(C(=O)O)c1)c1ccccc1F` was tested, and the survival was 76% (inactive). `Cc1nc(N2CCCC2)c2c(C(=O)Nc3ccc(C)c(Cl)c3)c(C)oc2n1` was tested, and the survival was 130% (inactive). With `CCN(CC)c1ncnc2c1cnn2-c1cc(Cl)ccc1C` the survival was -6% (active). `Cc1ccc(CSc2oc(-c3cccs3)nc2S(=O)(=O)c2ccc(C)cc2)cc1` was tested, and the survival was 128% (inactive). In the case of `CCCn1c(-c2cccc(Br)c2)nc2ccccc21`, the survival is reported as 3% (active). With `COc1ccc(CCNc2nc(SCc3cccc(F)c3)nc3ccccc23)cc1OC` the survival was 80% (inactive). `COc1cc2c(cc1OC)C(COc1cc(C)cc(C)c1)N(C(=O)c1ccc(S(=O)(=O)N3CCCC3)cc1)CC2` (configuration not stated) was tested, and the survival was 45% (inactive). With `NC(=O)C1CCN(C(=O)CSc2nc(O)cc(=O)[nH]2)CC1` the survival was 97% (inactive). `COc1cc2ccccc2cc1C(=O)Nc1ccc2oc(-c3ccccc3)nc2c1` was tested, and the survival was 4% (active). For `CCCn1c2ccccc2c2cnn(CC(=O)N(CCCOC(C)C)Cc3ccco3)c(=O)c21`, the survival was 76% (inactive). `Cc1ccc(-c2nonc2NC(=O)c2ccco2)cc1C` was tested, and the survival was 79% (inactive). For `CCCN1C(C(=O)c2ccccc2)=C(OC(=O)C(C)(C)C)c2ccccc2S1(=O)=O`, the survival was 86% (inactive). For `CCOC(=O)c1c(Nc2ccc(OCC)cc2)nnc(-c2ccccc2)c1-c1ccccc1`, the survival was 2% (active). For `CCc1ccc(NC(=O)c2cc3nc(-c4ccc(C)cc4)cc(C(F)(F)F)n3n2)cc1`, the survival was 60% (inactive). With `Cc1ccc2cc(C#N)c(SCC(=O)NCc3ccco3)nc2c1` the survival was 103% (inactive). For `CCCN1CCN(CCCNC(=O)c2ccc3c(c2)sc2nc(-c4ccc(OCC)cc4)cn23)CC1`, the survival was 36% (inactive). With `COc1cc(NS(=O)(=O)c2cc(Br)cc3c2N(C(C)=O)C(C)C3)cc(OC)c1` (configuration not stated) the survival was -3% (active). In the case of `COc1cccc(C(=O)Nc2ccccc2-c2nc3ccccc3s2)c1`, the survival is reported as 42% (inactive). In the case of `CCN(CC)S(=O)(=O)c1ccc2c(c1)N(CC(=O)Nc1ccc(F)cc1F)C(=O)C1CCCN21` (configuration not stated), the survival is reported as 64% (inactive). For `Cc1cccc(Cc2c(C)nc3nc(SCc4ccccc4Cl)nn3c2C)c1`, the survival was -5% (active). With `Cc1ccc(-c2nc(NC(=O)CSc3ccc4ccccc4n3)ns2)cc1` the survival was 83% (inactive). For `O=C(Nc1cc(-c2ccc(F)c(F)c2)no1)c1ccccc1F`, the survival was 92% (inactive). In the case of `Cc1cc(NC(=O)c2ccccc2Cl)ccc1NC(=O)c1ccccc1`, the survival is reported as 85% (inactive). For `COc1ccccc1OC(C)C(=O)Nc1cccc(-c2nc3ccccc3s2)c1` (configuration not stated), the survival was 29% (inactive). `Cc1ccc(Cl)cc1N1CCN(C(=O)C2CCN(S(=O)(=O)c3ccc4c(c3)oc(=O)n4C)CC2)CC1` was tested, and the survival was 66% (inactive).

Reference: PubChem BioAssay AID463173 (ICCB-Longwood Screening Facility, Harvard Medical School, 2010)
